Assay [1] can be described thus: adipocyte viability effects, profiling panel, cell-based, 3T3-L1 adipocytes, calcein-AM fluorescence, 48 h, basal (AID 1163). The settings on record: 3T3-L1 adipocytes viability, higher = more signal.
Assay [2] can be described thus: HepG2 cell viability effects, profiling panel, calcein-AM fluorescence, 48 h, basal (AID 1164). The settings on record: higher = more signal.
The nature of assay [3]: MM1S cell viability effects, profiling panel, calcein-AM fluorescence, 48 h, basal (AID 1165).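 Note: viability of MM1S multiple myeloma cells under basal unstimulated conditions.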 The settings on record: higher = more signal.
A short description of assay [4]: basal RPMI8226 viability, no added stimulus, profiling panel, cell-based, calcein-AM fluorescence, 48 h, PK04 Diversity Set (AID 1166).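 Note: cells grown under basal conditions without added stimulus.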 As to conditions: RPMI8226 myeloma viability, higher = more signal.
Assay [5] in a line: basal HepG2 mitochondrial membrane potential changes, profiling panel, cell-based, JC-1 fluorescence, 24 h, 100 nL compound (AID 1167). As to conditions: higher = more signal.
Assay [6] in a line: basal 3T3-L1 adipocyte mitochondrial potential changes, profiling panel, cell-based, JC-1 fluorescence, 3T3-L1 adipocytes, 24 h, 100 nL compound (AID 1168). As to conditions: JC-1 mitochondrial fluorescence, higher = more signal, called active from +8 up or from −8 down.
Assay [7] is described as follows: basal RPMI8226 mitochondrial membrane potential changes, profiling panel, cell-based, JC-1 fluorescence, 24 h, 100 nL compound (AID 1169). As to conditions: RPMI8226 myeloma, JC-1 mitochondrial potential fluorescence, higher = more signal.
A short description of assay [8]: basal MM1S mitochondrial membrane potential changes, profiling panel, cell-based, JC-1 fluorescence, 24 h, 100 nL compound (AID 1170). The settings on record: higher = more signal.
Assay [9] can be described thus: A549 lung cancer cell viability effects, profiling panel, resazurin fluorescence, 24 h, PK04 Diversity Set (AID 1171). The settings on record: higher = more signal, called active from +8 up or from −8 down. In general terms: Alamar Blue is a resazurin reagent that responds to reducing activity.
Assay [10] in a line: HepG2 liver cancer cell viability effects, profiling panel, resazurin fluorescence, 24 h, PK04 Diversity Set (AID 1172). As to conditions: higher = more signal.
Assay [11] can be described thus: basal S. cerevisiae growth modulation, no modifier, primary screen, OD600, strain BY4716, 24 h, basal condition (AID 1173). The settings on record: OD600, 24 h, higher = more signal, called active from +8 up or from −8 down.
Assay [12] can be described thus: MM1S myeloma cell viability, profiling panel, resazurin fluorescence, basal, 24 h, PK04 Diversity Set (AID 1174).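 Note: MM1S multiple myeloma cell line.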 As to conditions: higher = more signal, called active from +8 up or from −8 down.
Assay [13] concerns the target Dihydroorotate dehydrogenase (quinone), mitochondrial (Plasmodium falciparum (isolate 3D7)) (UniProt Q08210). Briefly: PfDHODH enzyme inhibitors, primary screen, biochemical, C-terminal His tag, absorbance 600 nm (AID 1175).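 Note: recombinant parasite enzyme with a five histidine tag at its C terminus.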 As to conditions: DCIP absorbance 600 nm, higher = more signal, called active from +8 up or from −8 down.
The nature of assay [14]: S. cerevisiae RM11-1a growth modifiers, primary screen, strain RM11-1a, OD600, basal, 24 h (AID 1177).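 Note: cultures grown under basal conditions with no added stressor.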 The settings on record: OD600, 24 h, higher = more signal, called active from +8 up or from −8 down.
The nature of assay [15]: E. coli acrAB mutant growth effects, primary screen, E. coli filamentation inducers, strain DRC39, OD650, 24 h (AID 1178).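 Note: growth measured as culture turbidity by optical density at 650 nm.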 As to conditions: higher = more signal, called active from +8 up or from −8 down.
Assay [16] in a line: E. coli acrAB mutant growth effects, primary screen, E. coli filamentation inducers, strain DRC39, OD650, 48 h (AID 1179).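 Note: screen aims at cell division blockers that make cells filament.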 The settings on record: E. coli DRC39 delta-acrAB growth, higher = more signal, called active from +8 up or from −8 down.
A short description of assay [17]: RPMI8226 myeloma cell viability, profiling panel, resazurin fluorescence, basal, 24 h, PK04 Diversity Set (AID 1180).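 Note: RPMI8826 multiple myeloma cell line at 5000 cells per well.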 As to conditions: higher = more signal.
The target of assay [18] is E3 ubiquitin-protein ligase XIAP (Homo sapiens) (UniProt P98170). Briefly: XIAP binders, primary screen, biophysical, small-molecule microarray, fluorescence 635 nm (AID 1181).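 Note: score merges 667 nm emission and signal to noise over triplicate slides.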 As to conditions: small-molecule microarray binding, higher = more signal.
Assay [19] has as its system XIP peptide (Xip251-270) binding. Briefly: small-molecule binders of XIP peptide, primary screen, biochemical, small-molecule microarray, fluorescence 635/667 nm, 0.1 µg/mL protein (AID 1182). The settings on record: fluorescent protein binding, 635 nm, higher = more signal, called active from +8 up or from −8 down.
The subject of a further assay is XIP peptide (Xip251-270). Briefly: small-molecule binders of XIP peptide, primary screen, biochemical, small-molecule microarray, fluorescence 635/667 nm, 0.5 µg/mL protein (AID 1183). The settings on record: small-molecule microarray binding, fluorescence 635 nm; higher = more signal.

The structures appear in SMILES notation. Calls of active or inactive are those of the source.

Chain of E3 ubiquitin-protein ligase XIAP (Homo sapiens) (P98170 whole entry, looked up): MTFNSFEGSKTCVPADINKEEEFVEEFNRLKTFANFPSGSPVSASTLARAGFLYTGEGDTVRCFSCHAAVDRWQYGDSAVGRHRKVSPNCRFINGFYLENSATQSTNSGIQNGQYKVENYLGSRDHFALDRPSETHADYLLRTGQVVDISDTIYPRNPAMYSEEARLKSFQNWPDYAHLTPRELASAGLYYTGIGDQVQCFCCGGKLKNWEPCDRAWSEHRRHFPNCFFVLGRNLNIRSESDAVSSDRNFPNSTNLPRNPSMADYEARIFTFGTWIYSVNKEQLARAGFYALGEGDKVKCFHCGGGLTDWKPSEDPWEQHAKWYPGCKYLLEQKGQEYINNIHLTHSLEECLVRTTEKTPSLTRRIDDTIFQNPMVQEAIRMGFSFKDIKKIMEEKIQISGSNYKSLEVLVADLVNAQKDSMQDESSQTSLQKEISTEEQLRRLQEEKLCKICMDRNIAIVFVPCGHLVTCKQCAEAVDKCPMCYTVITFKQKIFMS
Chain of Dihydroorotate dehydrogenase (quinone), mitochondrial (Plasmodium falciparum (isolate 3D7)) (Q08210 whole entry, looked up): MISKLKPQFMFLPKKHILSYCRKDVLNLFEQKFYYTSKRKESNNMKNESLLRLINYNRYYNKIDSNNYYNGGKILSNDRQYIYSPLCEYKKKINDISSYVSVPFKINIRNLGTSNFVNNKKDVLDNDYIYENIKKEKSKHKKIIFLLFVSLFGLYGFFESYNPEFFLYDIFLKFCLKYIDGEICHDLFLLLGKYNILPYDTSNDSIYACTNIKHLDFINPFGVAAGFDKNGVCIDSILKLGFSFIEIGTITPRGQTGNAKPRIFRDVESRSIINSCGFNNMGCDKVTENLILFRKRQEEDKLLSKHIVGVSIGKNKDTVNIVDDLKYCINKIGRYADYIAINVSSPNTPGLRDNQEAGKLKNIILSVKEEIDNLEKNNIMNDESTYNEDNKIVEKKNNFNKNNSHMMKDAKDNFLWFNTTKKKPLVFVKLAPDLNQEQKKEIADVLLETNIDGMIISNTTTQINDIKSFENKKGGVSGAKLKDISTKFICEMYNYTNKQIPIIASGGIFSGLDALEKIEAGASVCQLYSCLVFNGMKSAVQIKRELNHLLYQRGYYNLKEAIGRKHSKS

Take `O=C(N1CCCCC1)[C@@]1(Cc2ccccc2)N=C(c2ccc(OCCCO)cc2)O[C@H]1c1ccccc1`: the z-score in [1] was 1.33; in assay [2], -2.47; in assay [3], -3.48; in assay [4], -3.78; in [5], -1.61; in [6] it was 0.804 (inactive). The z-score is -0.982 in assay [7]; -2.56 in assay [8]; 0.935 (inactive) in [9]; 0.569 in [10]; -0.635 (inactive) in assay [11]; -3.06 (inactive) in assay [12]. Further, the z-score was 0.895 (inactive) in [14], 1.97 (inactive) in [15], 0.242 (inactive) in assay [16] and -5.21 in assay [17]. Besides, the composite z-score in assay [13] was 0.31 (inactive); in assay [18] it was -0.0448; in assay [19] it was 0.764 (inactive); in the assay with XIP peptide (Xip251-270) it was 0.66.
For `CCOC(=O)C[C@H]1[C@H](OC(=O)c2ccc(-c3ccccc3)cc2)[C@@H](NC(=O)C2CCCCC2)c2cc(OCCCO)ccc2N1C(=O)c1ccc2ccccc2n1`, the z-score is 1.25 in assay [1]; -0.0303 in [2]; 0.881 in [3]; 0.179 in [4]; 2.69 in assay [5]; 1.82 (inactive) in assay [6]. The z-score in assay [7] is -0.953; in [8], 0.717; in assay [9], 1.02 (inactive); in [10], 1.24; in [11] it was -0.275 (inactive); in [12] it was 1.22 (inactive). Also, the z-score is -1.33 (inactive) in [14], 1.56 (inactive) in assay [15], 0.999 (inactive) in assay [16] and 0.509 in assay [17]. Also, the composite z-score in [13] was 0.478 (inactive); in [18], 0.158; in [19] it was 0.29 (inactive); with XIP peptide (Xip251-270) it was 0.0417.
In the case of `CC(=O)OC(C/C=C\B1OC(C)(C)C(C)(C)O1)c1ccccc1` (stereo not given), the z-score is 0.554 in assay [1]; 0.467 in assay [2]; 0.345 in [3]; 0.0422 in assay [4]; 2.03 in [5]; 2.31 (inactive) in assay [6]. The z-score was -0.457 in assay [7]; 0.962 in assay [8]; 0.273 (inactive) in [9]; 0.518 in [10]; -2.1 (inactive) in assay [11]; 1.14 (inactive) in [12]. Moreover, the z-score in assay [14] is -4.44 (inactive); in assay [15] it was 1.5 (inactive); in assay [16], 0.57 (inactive); in [17], 0.157. Moreover, the composite z-score is 0.339 (inactive) in [13], -0.0256 in [18], -0.65 (inactive) in assay [19] and -0.842 in the assay with XIP peptide (Xip251-270).
Take `CC(C)NC(=O)[C@@H]1c2ccccc2C(=O)N(Cc2cc(F)cc(C(F)(F)F)c2)[C@H]1c1ccc(CO)cc1`: the z-score in assay [1] is 1.41; in [2], 0.813; in assay [3] it was 0.404; in assay [4] it was 0.252; in assay [5], 1.59; in assay [6], -0.64 (inactive). For the same compound, the z-score is -0.834 in [7]; 0.621 in assay [8]; 1.84 (inactive) in assay [9]; 0.641 in assay [10]; -0.518 (inactive) in assay [11]; 1.39 (inactive) in assay [12]. Further, the z-score in assay [14] was -0.284 (inactive); in assay [15], 1.33 (inactive); in assay [16], 0.326 (inactive); in assay [17], 1.5. In addition, the composite z-score was -0.243 (inactive) in assay [13], -0.174 in [18], 0.873 (inactive) in assay [19] and -1.01 with XIP peptide (Xip251-270).
In the case of `CC(C)(C)OC(=O)CC[C@@]1(C(=O)N2CCOCC2)N=C(c2ccc(OCCCO)cc2)O[C@@H]1c1ccccc1`, the z-score in assay [1] is 0.861; in [2] it was -0.215; in [3], 0.317; in assay [4], 0.414; in assay [5] it was 0.652; in [6] it was 1.08 (inactive). Besides, the z-score in assay [7] was -0.959; in [8], 0.609; in [9] it was 1.6 (inactive); in [10], 0.957; in assay [11], 0.0776 (inactive); in assay [12] it was 1.43 (inactive). The z-score in assay [14] is 0.732 (inactive); in [15], 2.19 (inactive); in [16] it was 0.869 (inactive); in [17] it was 1.53. Moreover, the composite z-score in [13] was 0.464 (inactive); in [18], 0.105; in assay [19] it was 1.6 (inactive); in the assay with XIP peptide (Xip251-270) it was -0.326.

Values taken from PubChem BioAssay.
